What all share (type): functional
Experiment [1] has as its system Plasmodium falciparum. Put plainly: GSK_TCMDC: Inhibition of Plasmodium falciparum 3D7 in whole red blood cells, using parasite LDH activity as an index of growth. Test compounds present at 2uM.
Experiment [2] relates to Plasmodium falciparum. Put plainly: GSK_TCMDC: Inhibition of Plasmodium falciparum Dd2 in whole red blood cells, using parasite LDH activity as an index of growth. Test compounds present at 2uM.
The test system of experiment [3] is HepG2. Kind of experiment: GSK_TCMDC: Percent inhibition of human HepG2 cell line. Test compounds present at 10uM.

The values below come from ChEMBL document CHEMBL1157539, “Thousands of chemical starting points for antimalarial lead identification” (Nature, 2010).

As a reminder, the Inhibition is the change of the read-out against control, counted positive when it falls. Low readings indicate a response near the control, high ones a response far below the control.

Take `CC(C)NC[C@@H](O)[C@H](Cc1ccccc1)NC(=O)c1cc2c3c(c1)c(C(C)C)cn3CCS(=O)(=O)N2C.O=CO`: the Inhibition turned out to be 98% in experiment [1], 99% in experiment [2] and 5% in experiment [3].
The like results for `FC(F)(F)c1cccnc1N1CCC(Nc2nc3cc(Cl)ccc3[nH]2)CC1` were, in that order, 93%, 39% and 32%.
In the case of `CCn1c(SCC(=O)Nc2cc(C(F)(F)F)ccc2Cl)nc2ccccc2c1=O`, the Inhibition is reported as 93% in experiment [1], 95% in experiment [2] and 8% in experiment [3].
The matching figures for `CCOc1c(CNCCCNc2cc(O)c3ccccc3n2)cc(Br)cc1OC`: 80%, 18% and 10%.
The matching figures for `C=C[C@]1(C)C[C@@H](OC(=O)c2cncn(COC)c2=O)[C@]2(C)[C@H](C)CC[C@]3(CCC(=O)[C@H]32)[C@@H](C)[C@@H]1O`: 96%, 7% and 0%.
The matching figures for `O=C(O)C(F)(F)F.O=[N+]([O-])c1ccc(Oc2ccccc2CNCC2CCN(CC3CCCCC3)CC2)cc1`: 89%, 28% and 40%.
As for `CCN(CC)CCNC(=O)c1ccc(NC(=O)c2cn(-c3ccccc3)nc2-c2cccs2)cc1`, the Inhibition is 100% in experiment [1], 94% in experiment [2] and 30% in experiment [3].
For the compound `Cl.N=C(NCCc1ccccc1Cl)c1ccc2ccccc2c1`, the Inhibition is recorded as 88% in experiment [1], 11% in experiment [2] and 25% in experiment [3].
The like results for `CN(C)CCN(C)Cc1ccc(-c2ccc(NC(=O)c3cccc(Cl)c3)cc2)cc1.O=C(O)C(F)(F)F` were, in that order, 94%, 54% and 50%.
In the case of `Cc1ccc(F)c(OC2CCN(c3ccc(C(=O)NC4CC4)cn3)CC2)c1`, the Inhibition in experiment [1] was determined as 92%; in experiment [2] it was 72%; in experiment [3], 10%.
`Br.CC1(C)N=C(N)N=C(N)N1OCc1cccc(C#N)c1`: the Inhibition in experiment [1] is 94%; in experiment [2], 2%; in experiment [3] it was 57%.
`COc1ccc2nccc([C@@H](O)CN3CCC(NC(=O)c4ccc(-c5ccccc5)s4)CC3)c2c1`: the figures for the Inhibition in experiment [1], in experiment [2] and in experiment [3] were 100%, 81% and 10%, respectively.
The like results for `CCCCCCNC(=O)C1Cc2c([nH]c3ccccc23)C2(CCN(CCc3ccccc3)CC2)N1` (stereo not drawn) were, in that order, 96%, 34% and 41%.
The like results for `c1ccc(CNc2nc(NCCc3c[nH]cn3)nc(N3CCCC4CCCCC43)n2)cc1` (stereo not drawn) were, in that order, 98%, 100% and 0%.
With `COc1ccc(Cl)cc1N1CCN(CCCNC(=O)c2ccc(-c3nc4cc(Cl)c(C)cc4[nH]3)s2)CC1`, the Inhibition in experiment [1] turned out to be 100%; in experiment [2], 97%; in experiment [3], 0%.
The like results for `CC(C)Cn1c(Sc2ccc(C#N)c([N+](=O)[O-])c2)nnc1-c1ccc(N(C)C)cc1` were, in that order, 98%, 98% and 4%.
The like results for `Cc1ccc(-c2noc(=O)n2CC(=O)Nc2ccccc2-c2ccccc2)cc1` were, in that order, 100%, 86% and 0%.
The matching figures for `COCCNCc1nc(-c2ccc3c(Nc4ccc(F)c(O)c4)ccnc3c2)cs1`: 100%, 99% and 0%.
In the case of `CC1(C)CN(CCC2CCC(NC(=O)/C=C/c3ccccc3F)CC2)Cc2ccc(C#N)cc21.Cl` (stereo not drawn), the Inhibition worked out at 89% in experiment [1], 82% in experiment [2] and 0% in experiment [3].
The matching figures for `Cc1ccc(CN2CCCN(Cc3ccc(C(=O)Nc4ccc(Cl)cc4)cc3)CC2)s1.O=C(O)C(F)(F)F`: 85%, 5% and 53%.
The matching figures for `O=S(=O)(c1cccc(Br)c1)N1CCCCC(c2ccc(C(F)(F)F)cc2)=N1`: 91%, 92% and 30%.
The matching figures for `CCC(C)NS(=O)(=O)c1ccc2nc(Nc3ccc(C)cc3)n(C3CCCCC3C)c2c1` (stereo not drawn): 95%, 99% and 1%.
With `O=C(O)CCSSc1cccc[n+]1[O-]`, the Inhibition turned out to be 95% in experiment [1], 0% in experiment [2] and 100% in experiment [3].
The like results for `O=C(NCCc1ccc(Cl)c(Cl)c1)[C@@H]1CCCN1C(=O)c1ccc(O)c(-c2cccc(C(F)(F)F)c2)c1` were, in that order, 97%, 82% and 0%.
With `COc1ccc(CN(C)CCCOc2ccc(NC(=O)c3cccc4c(=O)c5cccc(C)c5[nH]c34)cc2)cc1OC`, the Inhibition amounted to 96% in experiment [1], 62% in experiment [2] and 3% in experiment [3].
As to `CC1CCc2sc(-c3nnc(SC(C)C(=O)NC4CC4)o3)cc2C1` (stereo not drawn), the Inhibition in experiment [1] was 83%; in experiment [2], 69%; in experiment [3] it was 5%.
The like results for `COc1ccc(N(c2nc(-c3cc(Cl)ccc3Cl)cs2)C2CCNC2)cc1.O=C(O)C(F)(F)F` (stereo not drawn) were, in that order, 95%, 9% and 21%.
The matching figures for `CC(C)Cn1c(Sc2ccc(C#N)c([N+](=O)[O-])c2)nnc1-c1cccc(Cl)c1`: 98%, 95% and 24%.
Turning to `CC1(C)CC(=O)c2c(O)cc(OCc3ccncc3)cc2O1.Cl`, the Inhibition in experiment [1] is reported as 92%; in experiment [2], 47%; in experiment [3], 80%.
The matching figures for `N#CC1(c2ccccc2)CCN(c2nc(NCCCN3CCCC3=O)nc(N3CCCC4CCCCC43)n2)CC1` (stereo not drawn): 95%, 92% and 0%.
The like results for `Cc1cc2c(cc1Cl)N(C(=O)Nc1cc(F)cc(-c3cncnc3)c1)CC2` were, in that order, 96%, 59% and 0%.
